# About 83,000 compounds went through this panel and 20% of them were active in at least one assay; those are over-represented in the sample as a whole.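 Percent growth is the endpoint: 0 to 100 indicates growth inhibition (40 means 60% inhibition), 0 means no net growth, and negative values indicate cell death.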 A number with no mark means an inactive call. Activity calls are given as the source filed them. The calls were made as follows: active = growth percent below 10; inactive = the rest.
# Key:
# Test in all cases: NCI-60 one-dose screen, 48 h (100 = growth as untreated, 0 = no growth, -100 = all killed)
# Details in all cases: 10 µM unless noted
# RPMI-8226 leukemia = system: RPMI-8226 leukemia
# OVCAR-8 ovarian = system: OVCAR-8 ovarian
# OVCAR-5 ovarian = system: OVCAR-5 ovarian
# OVCAR-4 ovarian = system: OVCAR-4 ovarian
# SK-OV-3 ovarian = system: SK-OV-3 ovarian
# IGROV1 ovarian = system: IGROV1 ovarian
# OVCAR-3 ovarian = system: OVCAR-3 ovarian
# HS 578T breast = system: HS 578T breast
# NCI/ADR-RES ovarian = system: NCI/ADR-RES ovarian
# T-47D breast = system: T-47D breast
# BT-549 breast = system: BT-549 breast
# MDA-MB-435 melanoma = system: MDA-MB-435 melanoma
# SW-620 colon = system: SW-620 colon
# MCF7 breast = system: MCF7 breast
# HCT-116 colon = system: HCT-116 colon
# HCC-2998 colon = system: HCC-2998 colon
# KM12 colon = system: KM12 colon
# SR leukemia = system: SR leukemia
SMILES,growth (RPMI-8226 leukemia),growth (OVCAR-8 ovarian),growth (OVCAR-5 ovarian),growth (OVCAR-4 ovarian),growth (SK-OV-3 ovarian),growth (IGROV1 ovarian),growth (OVCAR-3 ovarian),growth (HS 578T breast),growth (NCI/ADR-RES ovarian),growth (T-47D breast),growth (BT-549 breast),growth (MDA-MB-435 melanoma),growth (SW-620 colon),growth (MCF7 breast),growth (HCT-116 colon),growth (HCC-2998 colon),growth (KM12 colon),growth (SR leukemia)
CN=S(=O)(NC(=O)c1ccc(Cl)cc1Cl)c1ccc(Br)s1 (stereo unspecified),98%,97.6%,95.3%,103%,111%,101%,109%,97.8%,99.3%,95.8%,103%,97.6%,98.8%,101%,102%,111%,110%,–
O=C(CN1CCN(c2cc3c(cc2F)c(=O)c(C(=O)O)cn3C2CC2)CC1)Nc1ccc(C(=O)/C=C/c2ccccc2)cc1,2.45% (active),6.3% (active),82.6%,86.4%,93.6%,42.9%,54.9%,51.9%,93.5%,85.1%,9.61% (active),19.2%,41%,12.5%,-83.6% (active),70.1%,25.3%,–
Cc1ccc(OCCn2c(C)nn(-c3ccc(Cl)cc3)c2=O)cc1,97.1%,109%,113%,98.9%,113%,112%,124%,89.6%,103%,104%,99.8%,105%,106%,98.8%,95.5%,111%,117%,–
COc1ccc(-c2nc(-c3ccccc3)c(-c3ccccc3)n2C2CC2)cc1OC1CCCCC1,48.7%,55.4%,83%,67.9%,89.4%,63.1%,58.4%,73.8%,55.3%,58.4%,97.3%,72.5%,58.2%,52%,38.8%,83.2%,62.2%,–
CN(C)c1ccc(-c2ccc(-c3ccc(C(=N)N)cn3)o2)cc1,-43.4% (active),-54.7% (active),-25% (active),-17.3% (active),-24.4% (active),-26.8% (active),-96.7% (active),-19.7% (active),22.5%,-68.2% (active),-11.8% (active),-84.2% (active),-72.6% (active),-38.1% (active),-62.4% (active),-73.5% (active),-97% (active),–
N=C(N)c1ccc(-c2ccc(-c3ccc(Cl)cc3)o2)nc1,-62.4% (active),-43.4% (active),-83.8% (active),-73.6% (active),-96.7% (active),-60.6% (active),-98.3% (active),-57.2% (active),-69.7% (active),-75.4% (active),-88% (active),-84.5% (active),-93.4% (active),-81.4% (active),-84.4% (active),-71.9% (active),-93.4% (active),–
C=CCn1c(C)nc2ccc(Nc3nc(Nc4ccc(F)cc4)nc4ccccc34)cc21,–,33.4%,81.3%,–,98.6%,51.1%,51.2%,54.4%,38.4%,35%,59.2%,–,–,26.1%,26.9%,80.6%,36.6%,22.4%
COc1cc2c(cc1OC)C1(C)N(CC2)C(=O)OC1(C)C (stereo unspecified),105%,98.4%,107%,99.5%,107%,109%,114%,98.1%,105%,98.4%,115%,113%,103%,91.3%,104%,102%,112%,–
O=C(/C=C/c1ccccc1)n1c(-c2ccc(Cl)cc2)nc2ccccc21,-31.1% (active),-31.3% (active),-48.1% (active),30%,24%,10.4%,-57.2% (active),20%,10.8%,-4.25% (active),-50.5% (active),-44.3% (active),-55.1% (active),10.3%,-71.5% (active),5.08% (active),-62.9% (active),–
CCOC(=O)C1=C(C)NC(=O)NC1c1ccc(OCC(=O)N/N=C/c2ccc(Cl)cc2)cc1 (stereo unspecified),90.1%,95.2%,87.9%,95.1%,88.9%,94.9%,99.8%,86.6%,106%,87.1%,87.5%,90.6%,94.2%,90.1%,94.2%,97.5%,96.3%,–
COc1cc(/C=C/C(=O)c2ccc(NC(=O)CN3CCN(c4cc5c(cc4F)c(=O)c(C(=O)O)cn5C4CC4)CC3)cc2)cc(OC)c1OC,-18.8% (active),4.74% (active),16.9%,16.4%,33.3%,-1.19% (active),-25.8% (active),76.8%,98.2%,17.5%,-86.7% (active),-1.52% (active),6.38% (active),26.5%,-88.2% (active),-11.6% (active),-65.1% (active),–
CCN1C(=O)N[C@H]2[C@@H]3NC(=O)c4ccc(Cl)n4[C@@H]3C[C@]21O,-21.2% (active),1.27% (active),24.5%,3.02% (active),28.6%,1.44% (active),2.22% (active),-10.9% (active),76.4%,-7.84% (active),-23.4% (active),0.981% (active),3.96% (active),1.38% (active),0.673% (active),2.42% (active),5.68% (active),–
NC(N)=NC(N)=Nc1ccccc1-c1ccccc1,112%,113%,110%,110%,123%,110%,117%,109%,117%,108%,131%,103%,107%,110%,102%,105%,107%,–
N#Cc1c(NC(=O)c2ccc([N+](=O)[O-])o2)[n+]([O-])c2cc(F)c(F)cc2[n+]1[O-],–,68%,108%,–,129%,–,122%,158%,102%,118%,203%,109%,128%,96.5%,104%,106%,98.9%,77.3%
COc1ccc(/C=N/NC(=O)Cn2c(Cc3cccc4ccccc34)nc3ccccc32)cc1,88.3%,93.7%,96%,104%,106%,108%,101%,95.8%,93.6%,85.8%,107%,103%,109%,92.4%,100%,107%,98%,–
Nc1c(C(=O)Nc2cccc(C(F)(F)F)c2)sc2nc3c(cc12)CCCCC3,–,21.3%,35.5%,–,-21.4% (active),-17.4% (active),3.45% (active),16.6%,17.1%,-11.6% (active),25.2%,32.7%,58.3%,29.5%,-7.78% (active),46.9%,35.7%,33.3%

# Reference: PubChem BioAssay (NCI)
